Test results published in the antibiotic and cytotoxicity screens of Wong et al. (2023).
The whole screen tested about 39,000 compounds, of which about 3,300 (8.5%) were called active. Only a selection was taken, and actives are over-represented in it overall.

Each molecule was assayed on HepG2 (assay: cytotoxicity call (relative viability < 0.9)). Conditions: 10 µM.

**Q.** For C[C@H]1CCCCO[C@@H](CN(C)Cc2ccc(C(F)(F)F)cc2)[C@@H](C)CN([C@@H](C)CO)C(=O)c2cc(NS(=O)(=O)c3ccc(Cl)cc3)ccc2O1, which cytotoxicity call is on record?
**A.** inactive

**Q.** Which cytotoxicity call does the source give for C[C@@H]1CN([C@@H](C)CO)C(=O)c2cccc(NS(=O)(=O)c3ccc(Cl)cc3)c2O[C@@H]1CN(C)Cc1ccc(C(F)(F)F)cc1 here?
**A.** active

**Q.** With C[C@H](CO)N1C[C@H](C)[C@H](CN(C)S(=O)(=O)c2cn(C)cn2)Oc2ccc(NC(=O)Nc3ccccc3)cc2CC1=O as the molecule, how does the cytotoxicity call read?
**A.** active

**Q.** For O=C(O)Cc1ccc(CO)cc1, which cytotoxicity call is on record?
**A.** inactive

**Q.** For C[C@@H]1CN([C@@H](C)CO)C(=O)Cc2cc(NC(=O)CCC(F)(F)F)ccc2O[C@H]1CN(C)Cc1ccc(-c2ccccc2)cc1, which cytotoxicity call is on record?
**A.** inactive

**Q.** C[C@H](CO)N1C[C@H](C)[C@H](CN(C)S(C)(=O)=O)Oc2ccc(NS(=O)(=O)c3cccs3)cc2CC1=O was tested. Which cytotoxicity call did it give?
**A.** inactive

**Q.** Which cytotoxicity call does the source give for COc1ccc(NC(=O)Nc2ccc3c(c2)C(=O)N([C@@H](C)CO)C[C@H](C)[C@H](CN(C)Cc2ccc(-c4ccccc4)cc2)O3)cc1 here?
**A.** inactive

**Q.** With Cc1ccc(S(=O)(=O)Nc2ccc3c(c2)CC(=O)N([C@H](C)CO)C[C@H](C)[C@H](CN(C)C(=O)Nc2ccc(C(F)(F)F)cc2)O3)cc1 as the molecule, how does the cytotoxicity call read?
**A.** inactive

**Q.** Which cytotoxicity call does the source give for C[C@@H]1CN([C@@H](C)CO)S(=O)(=O)c2ccc(-c3cncnc3)cc2O[C@@H]1CN(C)C(=O)NC1CCCC1 here?
**A.** inactive

**Q.** CC(=O)Nc1ccc(C(=O)NN)cc1 was tested. Which cytotoxicity call did it give?
**A.** inactive

**Q.** How did the cytotoxicity call turn out when C[C@@H]1CN([C@H](C)CO)C(=O)c2cccc(NS(=O)(=O)c3ccc(F)cc3)c2O[C@H]1CN(C)C(=O)Nc1ccc(C(F)(F)F)cc1 was run?
**A.** inactive

**Q.** With COC1=CC(C)C2CC3OC(=O)CC4C(C)=C(OC)C(=O)C(C2(C)C1=O)C34C (stereo not drawn) as the molecule, how does the cytotoxicity call read?
**A.** inactive

**Q.** With C[C@H](CO)N1C[C@H](C)[C@@H](CN(C)Cc2ccc(Cl)c(Cl)c2)Oc2ccc(NC(=O)NC3CCCCC3)cc2CC1=O as the molecule, how does the cytotoxicity call read?
**A.** inactive

**Q.** How did the cytotoxicity call turn out when Cc1cc(C)c(-c2ccc(NC(=O)[C@H](Cc3ccc(C(=O)NCCS(=O)(=O)O)cc3)c3ccc(-c4ccc(C(C)(C)C)cc4)cc3)cc2)c(C)c1 was run?
**A.** active

**Q.** Which cytotoxicity call does the source give for C[C@H]1CN([C@@H](C)CO)C(=O)Cc2cc(NC(=O)Nc3ccc(C(F)(F)F)cc3)ccc2O[C@@H]1CN(C)C(=O)Nc1ccc(C(F)(F)F)cc1 here?
**A.** inactive

**Q.** For Fc1ccc(-c2nc3c4ccccc4c4ccccc4c3[nH]2)cc1, which cytotoxicity call is on record?
**A.** active

**Q.** With O=C(C[C@@H]1CC[C@@H](NC(=O)C2CC2)[C@@H](CO)O1)NCCCN1CCOCC1 as the molecule, how does the cytotoxicity call read?
**A.** inactive

**Q.** COCCNC(=O)C[C@@H]1C[C@H]2c3cc(NC(=O)COC)ccc3O[C@H]2[C@@H](CO)O1 was tested. Which cytotoxicity call did it give?
**A.** inactive

**Q.** With CCCN(C)C[C@@H]1OCCCC[C@@H](C)Oc2ccc(NC(=O)NC3CCCCC3)cc2C(=O)N([C@H](C)CO)C[C@@H]1C as the molecule, how does the cytotoxicity call read?
**A.** active

**Q.** Which cytotoxicity call does the source give for CCS(=O)(=O)N1CC[C@]2(CC1)CN(Cc1ccc3c(c1)OCO3)[C@H](CO)c1c2c2ccc(cc2n1C)OC here?
**A.** inactive

**Q.** For COc1ccc(NC(=O)N2C[C@@H](O)COC[C@H]3O[C@@H](CC(=O)NCc4ccccc4OC)CC[C@@H]32)cc1, which cytotoxicity call is on record?
**A.** inactive

**Q.** How did the cytotoxicity call turn out when C[C@@H]1CN([C@H](C)CO)C(=O)c2cc(NS(=O)(=O)c3ccc(F)cc3)ccc2O[C@H]1CN(C)Cc1ccc(Oc2ccccc2)cc1 was run?
**A.** inactive

**Q.** Which cytotoxicity call does the source give for C[C@@H]1CCCCO[C@@H](CN(C)CC2CC2)[C@H](C)CN([C@H](C)CO)C(=O)c2cc(NC(=O)Nc3ccc4c(c3)OCO4)ccc2O1 here?
**A.** inactive

**Q.** Which cytotoxicity call does the source give for COc1ccc(CN(C)C[C@@H]2OCCCC[C@@H](C)Oc3ccc(NC(=O)Nc4ccc5c(c4)OCO5)cc3C(=O)N([C@H](C)CO)C[C@@H]2C)cc1 here?
**A.** inactive

**Q.** C[C@@H]1CN([C@@H](C)CO)C(=O)c2cccc(NC(=O)c3ccncc3)c2O[C@H]1CN(C)S(=O)(=O)c1cccs1 was tested. Which cytotoxicity call did it give?
**A.** inactive

**Q.** For C[C@@H]1CCCCO[C@@H](CN(C)CC2CC2)[C@H](C)CN([C@H](C)CO)C(=O)c2cc(NC(=O)Nc3ccc(C(F)(F)F)cc3)ccc2O1, which cytotoxicity call is on record?
**A.** inactive

**Q.** Which cytotoxicity call does the source give for Cc1ccc(S(=O)(=O)Nc2ccc3c(c2)CC(=O)N([C@H](C)CO)C[C@@H](C)[C@H](CN(C)Cc2ccc(Cl)c(Cl)c2)O3)cc1 here?
**A.** inactive

**Q.** C[C@@H]1CN([C@H](C)CO)C(=O)c2cc(NC(=O)Nc3ccccc3)ccc2O[C@@H]1CN(C)Cc1ccc(Cl)c(Cl)c1 was tested. Which cytotoxicity call did it give?
**A.** inactive

**Q.** COc1ccc(NC(=O)Nc2ccc3c(c2)C(=O)N([C@H](C)CO)C[C@H](C)[C@H](CN(C)Cc2ccccc2)OCCCC[C@H](C)O3)cc1 was tested. Which cytotoxicity call did it give?
**A.** active

**Q.** For CO[C@H]1CN(C)C(=O)c2ccc(NC(=O)C3CCOCC3)cc2OC[C@@H](C)N(Cc2cccnc2)C[C@H]1C, which cytotoxicity call is on record?
**A.** inactive

**Q.** For C[C@@H]1CN([C@H](C)CO)C(=O)Cc2cc(NC(=O)c3ccncc3)ccc2O[C@@H]1CN(C)Cc1ccc(-c2ccccc2)cc1, which cytotoxicity call is on record?
**A.** active

**Q.** Which cytotoxicity call does the source give for COC(=O)CCCCCCC(=O)N/N=C/[C@H](O)[C@@H](O)[C@H](O)CO here?
**A.** inactive

**Q.** With Cc1ccc(S(=O)(=O)Nc2cccc3c2O[C@@H](CN(C)S(=O)(=O)c2ccc(F)cc2)[C@@H](C)CN([C@H](C)CO)C3=O)cc1 as the molecule, how does the cytotoxicity call read?
**A.** inactive

**Q.** How did the cytotoxicity call turn out when OCCCn1cnnc1 was run?
**A.** inactive

**Q.** How did the cytotoxicity call turn out when COc1cc(C(=O)N2CCC(N3CCN(C)CC3)CC2)ccc1Nc1ncc2c(n1)N(C)c1ccccc1C(=O)N2C was run?
**A.** active

**Q.** With C[C@@H]1CN([C@@H](C)CO)C(=O)c2cc(NC(=O)C3CCCCC3)ccc2O[C@@H](C)CCCCO[C@H]1CN(C)CC1CCCCC1 as the molecule, how does the cytotoxicity call read?
**A.** active

**Q.** How did the cytotoxicity call turn out when COCC(=O)Nc1ccc2c(c1)C(=O)N(C)C[C@@H](OC)[C@@H](C)CN(Cc1ccccc1OC)[C@H](C)CO2 was run?
**A.** inactive

**Q.** Which cytotoxicity call does the source give for C[C@@H]1CN([C@H](C)CO)S(=O)(=O)c2ccc(C#CCN(C)C)cc2O[C@H]1CN(C)C(=O)Nc1ccccc1F here?
**A.** inactive

**Q.** Which cytotoxicity call does the source give for C[C@@H]1CN([C@@H](C)CO)C(=O)c2cc(NS(=O)(=O)c3ccc(F)cc3)ccc2O[C@@H](C)CCCCO[C@@H]1CN(C)C(=O)Nc1cccc2ccccc12 here?
**A.** inactive

**Q.** Which cytotoxicity call does the source give for O=C(C[C@H]1CC[C@@H]2[C@H](COC[C@@H](O)CN2S(=O)(=O)c2ccc(Cl)cc2)O1)N[C@H]1CCN(Cc2ccccc2)C1 here?
**A.** inactive

**Q.** COc1ccc(S(=O)(=O)N(C)C[C@@H]2OCCCC[C@@H](C)Oc3ccc(NS(=O)(=O)c4cn(C)cn4)cc3C(=O)N([C@H](C)CO)C[C@@H]2C)cc1 was tested. Which cytotoxicity call did it give?
**A.** inactive

**Q.** How did the cytotoxicity call turn out when C[C@@H]1CCCCO[C@H](CN(C)CC2CC2)[C@H](C)CN([C@H](C)CO)C(=O)c2cc(NC(=O)Nc3ccc(C(F)(F)F)cc3)ccc2O1 was run?
**A.** active

**Q.** CC(=O)OC1(C(C)=O)CCC2C3CC(C)C4=CC(=O)CCC4(C)C3CCC21C (stereo not drawn) was tested. Which cytotoxicity call did it give?
**A.** inactive

**Q.** CC(C)NC(=O)Nc1ccc2c(c1)C(=O)N([C@H](C)CO)C[C@H](C)[C@@H](CN(C)Cc1ccc(C(=O)O)cc1)O2 was tested. Which cytotoxicity call did it give?
**A.** inactive

**Q.** C[C@@H]1CN([C@H](C)CO)C(=O)c2cc(NC(=O)CCC(F)(F)F)ccc2O[C@@H]1CN(C)Cc1ccc(-c2ccccc2)cc1 was tested. Which cytotoxicity call did it give?
**A.** inactive

**Q.** With O=C(Cc1ccccc1)NCCN1CCOCC1 as the molecule, how does the cytotoxicity call read?
**A.** inactive

**Q.** Which cytotoxicity call does the source give for C[C@H](CO)N1C[C@H](C)[C@@H](CN(C)CC2CCCCC2)Oc2ccc(NC(=O)CCN3CCOCC3)cc2CC1=O here?
**A.** inactive

**Q.** C[C@H]1CN([C@@H](C)CO)C(=O)c2cc(NS(=O)(=O)c3cccs3)ccc2O[C@H]1CN(C)S(=O)(=O)c1cccs1 was tested. Which cytotoxicity call did it give?
**A.** inactive

**Q.** COc1ccc(NC(=O)N(C)C[C@@H]2OCCCC[C@@H](C)Oc3ccc(NC(=O)Nc4ccc(F)cc4)cc3C(=O)N([C@H](C)CO)C[C@H]2C)cc1 was tested. Which cytotoxicity call did it give?
**A.** inactive

**Q.** With Cc1noc(C)c1S(=O)(=O)N(C)C[C@@H]1OCCCC[C@H](C)Oc2ccc(NS(=O)(=O)c3cn(C)cn3)cc2C(=O)N([C@@H](C)CO)C[C@H]1C as the molecule, how does the cytotoxicity call read?
**A.** inactive

**Q.** Cc1ccc(S(=O)(=O)Nc2ccc3c(c2)C(=O)N([C@H](C)CO)C[C@@H](C)[C@@H](CN(C)Cc2ccc(C(F)(F)F)cc2)OCCCC[C@H](C)O3)cc1 was tested. Which cytotoxicity call did it give?
**A.** active

**Q.** Which cytotoxicity call does the source give for Cc1noc(C)c1S(=O)(=O)Nc1ccc2c(c1)C(=O)N([C@@H](C)CO)C[C@@H](C)[C@@H](CN(C)C(=O)Nc1cccc3ccccc13)OCCCC[C@@H](C)O2 here?
**A.** active

**Q.** How did the cytotoxicity call turn out when C[C@@H]1CCCCO[C@H](CN(C)C(=O)Nc2ccc(F)cc2)[C@H](C)CN([C@H](C)CO)C(=O)c2cc(NS(=O)(=O)c3cccs3)ccc2O1 was run?
**A.** inactive

**Q.** C[C@@H]1CCCCO[C@H](CN(C)C(=O)Nc2ccc(F)cc2)[C@H](C)CN([C@H](C)CO)C(=O)c2cc(NC(=O)Cc3ccccc3)ccc2O1 was tested. Which cytotoxicity call did it give?
**A.** inactive

**Q.** C[C@@H]1CN([C@H](C)CO)C(=O)c2cc(NC(=O)Nc3ccc(F)cc3)ccc2O[C@@H]1CN(C)Cc1ccc(Oc2ccccc2)cc1 was tested. Which cytotoxicity call did it give?
**A.** active

**Q.** How did the cytotoxicity call turn out when COc1ccc(S(=O)(=O)Nc2ccc3c(c2)C(=O)N([C@@H](C)CO)C[C@H](C)[C@H](CN(C)Cc2ccc(-c4ccccc4)cc2)O3)cc1 was run?
**A.** inactive

**Q.** With Cc1noc(C)c1S(=O)(=O)Nc1ccc2c(c1)C(=O)N([C@H](C)CO)C[C@H](C)[C@@H](CN(C)S(=O)(=O)c1ccc(Cl)cc1)O2 as the molecule, how does the cytotoxicity call read?
**A.** inactive

**Q.** C[C@@H]1CCCCO[C@@H](CN(C)S(=O)(=O)c2cccs2)[C@H](C)CN([C@@H](C)CO)C(=O)c2cc(NC(=O)C3CCCCC3)ccc2O1 was tested. Which cytotoxicity call did it give?
**A.** inactive

**Q.** How did the cytotoxicity call turn out when Cc1ccc(S(=O)(=O)Nc2ccc3c(c2)C(=O)N([C@@H](C)CO)C[C@H](C)[C@H](CN(C)Cc2ccc(C(F)(F)F)cc2)O3)cc1 was run?
**A.** inactive

**Q.** With CC(=O)n1nc(-c2cccnc2)nc1N as the molecule, how does the cytotoxicity call read?
**A.** inactive

**Q.** How did the cytotoxicity call turn out when O=C(Nc1ccc([N+](=O)[O-])cc1Cl)c1cc(Cl)ccc1O was run?
**A.** active

**Q.** How did the cytotoxicity call turn out when C=C(C)C1CCC2(C)CCC3(C)C(CCC4C5(C)CCC(O)C(C)(C)C5CCC43C)C12 (stereo not drawn) was run?
**A.** inactive

**Q.** Which cytotoxicity call does the source give for COc1ccc([Si](C)(C)[C@H]2[C@H](CCn3cc([C@H](O)c4ccccc4)nn3)O[C@@]3(C(=O)N(Cc4cccc(N5CCC5=O)c4)c4ccccc43)[C@@H]2C)cc1 here?
**A.** inactive

**Q.** O=C1OC(c2cc(I)c(O)c(I)c2)(c2cc(I)c(O)c(I)c2)c2ccccc21 was tested. Which cytotoxicity call did it give?
**A.** inactive

**Q.** For C[C@H](CO)N1C[C@H](C)[C@@H](CN(C)C)OCCCC[C@H](C)Oc2ccc(NC(=O)Nc3cccc4ccccc34)cc2C1=O, which cytotoxicity call is on record?
**A.** inactive

**Q.** With COc1ccc2c3c(n(c2c1)C)[C@@H](CO)N(C[C@]13CN(C1)S(=O)(=O)c1ccc(cc1)C)S(=O)(=O)c1ccc(cc1)C as the molecule, how does the cytotoxicity call read?
**A.** inactive

**Q.** For COc1cccc(S(=O)(=O)Nc2ccc3c(c2)[C@H]2C[C@H](CC(=O)NC4CCCCC4)O[C@H](CO)[C@H]2O3)c1, which cytotoxicity call is on record?
**A.** inactive

**Q.** How did the cytotoxicity call turn out when O=C(C[C@@H]1C[C@@H]2c3cc(NC(=O)NC4CCCC4)ccc3O[C@@H]2[C@H](CO)O1)NCc1ccc2c(c1)OCO2 was run?
**A.** inactive
